Measurements as given in PubChem BioAssay AID686978 (National Center for Advancing Translational Sciences (NCATS), 2013).
In all, about 420,000 compounds went through this assay and about 64,000 (15%) were called active. Another 27% or so got no clear call; they are omitted. A selection follows. Values without a mark were called inactive. Calls come from the whole dose curve; as a rule, active = well fitted inhibition curve with a large enough effect; inconclusive = small, poorly fitted or top-dose-only effect; inactive = flat fitted curve, though single readings scatter.

Experiment: qHTS for Inhibitors of human tyrosyl-DNA phosphodiesterase 1 (TDP1): qHTS in cells in absence of CPT; note: nearly all actives have a fitted effect of over 55% in size
Conditions: DT40 Tdp1-/- hTDP1 cells, no CPT, ATP luminescence, 48 h; activity change, negative = growth inhibition: at 46.2 µM (top of the series)
Method in brief: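 Chicken DT40 Tdp1-/- cells complemented with human TDP1, screened without camptothecin (DMSO vehicle only), 400 cells/well. Compounds pin-transferred, cells incubated at 37 °C for at least 48 hr. Growth read as ATP-dependent luminescence (CellTiter-Glo, 30 min at RT).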
% is set by controls: 0 for no effect and ±100 for the full control effect; potency is the fitted concentration of half-maximal effect.

Row | Structure (SMILES) | activity change, negative = growth inhibition [%] | Potency
1 | O=C(Nc1cccnc1)c1noc2c1CCCCC2 | -19.8 | –
2 | Cc1cc(N/C=C\C(=O)c2ccc(Cl)c(Cl)c2)no1 | -14.7 | –
3 | Cc1cccc(N2CCN(c3ccc(C(N)=O)cc3[N+](=O)[O-])CC2)c1C | -4.39 | –
4 | CSc1ccc(S(=O)(=O)N2CCC(C(=O)NCc3ccncc3)CC2)cc1 | -13.1 | –
5 | COc1cc(OC)cc(C(=O)NCC(=O)OCC(=O)NC(C)CCc2ccccc2)c1 (centres undefined) | 6.49 | –
6 | COc1ccc(-c2ccc(OC(=O)NC3CCS(=O)(=O)C3)cc2)cc1 (centres undefined) | – | 8.2 µM (active)
7 | O=S(=O)(NCCc1csc(-c2ccccc2)n1)c1cccnc1 | -6.09 | –
8 | COc1cccc(-c2nc3n(n2)C(c2ccccc2Cl)C(C(N)=O)=C(C)N3)c1 (centres undefined) | -28.2 | –
9 | O=C(COC(=O)c1ccc(F)cc1)Nc1nc2ccc([N+](=O)[O-])cc2s1 | -18.2 | –
10 | CCC(=O)N1CCc2cc(S(=O)(=O)CCC(=O)N3CCN(c4ccccc4F)CC3)ccc21 | -0.867 | –
11 | Cc1ccc(NC(=S)NCCc2ccc(Cl)cc2)c(C)c1 | – | 18.4 µM (active)
12 | CCOC(=O)C1=C(C)NC(=S)NC1c1cccs1 (centres undefined) | -3.91 | –
13 | Cc1cccc(N(CC(=O)N2CCCC2)S(C)(=O)=O)c1C | -9 | –
14 | Cc1ccccc1C1=NC(C(F)(F)F)(C(F)(F)F)c2c(n(-c3ccc(F)cc3)c(=O)[nH]c2=O)N1 | – | 23.1 µM (active)
15 | CCCC[C@@H]1CN=C(N)N1CCCC | – | 7.31 µM (active)
16 | Brc1ccc(CSc2ccc(-c3ccco3)nn2)cc1 | 5.7 | –
17 | Cc1ccccc1-c1n[nH]c(=S)n1C | 16.2 | –
18 | CCN(CC)c1ccc2cc(C(=O)O)c(=O)oc2c1 | -13.5 | –
19 | Cc1cccn2c(=O)c(/C=C(\C#N)S(=O)(=O)c3ccc(Cl)cc3)c(N3CCC(C(N)=O)CC3)nc12 | -20.6 | –
20 | Cc1ccc(NC(=O)CCN2C(=O)c3ccccc3C2=O)cc1C | 3.57 | –
21 | O=C1CC(c2ccccc2)C(=O)N2C(=O)CC(c3ccccc3)C(=O)N12 (centres undefined) | -3.36 | –
22 | CCNCCCNCCCNCCCNCC | – | 3.76 µM (active)

Row | Structure (SMILES) | activity change, negative = growth inhibition [%] | Potency
23 | S=c1[nH]nc(-c2cccs2)n1/N=C/c1cccs1 | -2.22 | –
24 | N/C(=N\OC(=O)CC1CCCCC1)c1ccccc1 | -3.88 | –
25 | CC1(C(=O)Nc2cccc3c2CCCC3)CCN1C(=O)C1(c2ccccc2)CC1 (centres undefined) | – | 14.6 µM (active)
26 | COc1ccc(S(=O)(=O)c2c[nH]c(=S)[nH]c2=O)cc1Cl | -9.17 | –
27 | COc1ccc(N(CC(=O)NCC2CCCO2)C(=O)CCC(=O)Nc2nccs2)c(OC)c1 (centres undefined) | -20.4 | –
28 | Cn1cccc1C(=O)Nc1nccs1 | 18.4 | –
29 | Cc1cccc(OCC(O)Cn2c(N3CCCCC3)nc3c2c(=O)[nH]c(=O)n3C)c1 (centres undefined) | – | 23.1 µM (active)
30 | NC(=O)c1ncn([C@@H]2O[C@H](CN=C3NS(=O)(=O)c4ccccc43)[C@@H](O)[C@H]2O)n1 | 2.67 | –
31 | COc1ccc2[nH]cc(CCNc3cc(-c4ccccc4CN(C)C)ncn3)c2c1 | -17.5 | –
32 | CCCCCc1nnc(NC(=O)c2ccc(=O)n(C)n2)s1 | 2.05 | –
33 | Cc1c(CNC2CCCCC2)c(C(=O)O)c(C)n1Cc1cccc(Cl)c1 | -25.1 | –
34 | C=C1C2C[C@H](O)C(C)(C)[C@@]2(O)[C@H](O)C[C@]23C[C@@](C)(O)[C@H](CC[C@H]12)[C@H]3O (some centres undefined) | 12.3 | –
35 | O=[N+]([O-])c1ccc(S(=O)(=O)Nc2cccc(-c3ccc(N4CCCC4)nn3)c2)cc1 | -15.2 | –
36 | CCn1cc(C(=O)N[C@@H](C)C(=O)NCCO)c(=O)c2cc3c(cc21)OCO3 | 34.9 | –
37 | CCOC(=O)C1CCN(C(=O)C2CCCN(S(=O)(=O)c3ccc(OC)c(Cl)c3)C2)CC1 (centres undefined) | – | 11.6 µM (active)
38 | O=C(NNc1ccccn1)c1ccc(Cl)nc1 | -0.0188 | –
39 | COC(=O)c1ccc(S(=O)(=O)c2ccc(C(=O)OC)s2)s1 | 0.0322 | –
40 | CC1CCN(S(=O)(=O)c2nnc(NC(=O)COc3ccccc3F)s2)CC1 | -5.02 | –
41 | COc1ccccc1CNC(=O)Cn1nc(C)c2nn(-c3ccc(Cl)cc3)c(C)c2c1=O | – | 23.1 µM (active)
42 | O=[N+]([O-])c1cc(C(F)(F)F)ccc1NN=C1CCCC1 | -18 | –
43 | COc1ccc(CNC(=O)CC2Oc3ccc(C)cc3NC2=O)cc1 (centres undefined) | -9.89 | –
44 | CCCCn1c(N)c(N(CC(C)C)C(=O)CN(C)S(=O)(=O)c2ccc(F)cc2)c(=O)[nH]c1=O | 11.9 | –

Row | Structure (SMILES) | activity change, negative = growth inhibition [%] | Potency
45 | Cn1c(=O)c2cn(-c3cccc4ccccc34)cc2n(C)c1=O | – | 25.9 µM (active)
46 | C=CCSc1ccc(S(=O)(=O)N2CCN(C)CC2)cn1 | -4.94 | –
47 | CC(=O)Nc1ccc(OCC(=O)NCc2ccc(C)cc2)cc1 | 11.6 | –
48 | CN(C)CCCNC(=O)c1ccc2[nH]c3ccccc3c2c1 | -12.1 | –
49 | CCCCCn1c(=O)[nH]c2cc(C(=O)Nc3cc(C)cc(C)c3)ccc2c1=O | – | 4.61 µM (active)
50 | CCOC(=O)c1cnc2c(C)cc(Cl)cc2c1NCCc1ccc(OC)c(OC)c1 | -24.3 | –
51 | COc1cc(SC)ccc1C(=O)NCCOc1ccccc1Cl | -30 | –
52 | CC(=O)NCC(=O)N1CCC(n2nccc2NC(=O)CCCc2ccccc2)CC1 | -7.46 | –
53 | Cc1ccc(C(C)(C)C)c(OCCCCN2CCCC2)c1 | – | 29.1 µM (active)
54 | O=C(COc1ccc(Cl)cc1)Nc1ccc(-c2nc3cc(Cl)ccc3o2)c(O)c1 | -19 | –
55 | CCc1nc(C)ccc1OCC(=O)N(CC)CC | -10.2 | –
56 | COCCn1c(N)c(NCc2ccccc2)c(=O)[nH]c1=O | -23.5 | –
57 | CCCCOc1ccc(C(=O)NN2CCN(C)CC2)cc1 | 0.162 | –
58 | CCOc1ccc(OCC)c(NC(=O)CCS(=O)(=O)c2ccc(C)cc2)c1 | -22.3 | –
59 | O=C(O)/C=C/c1ccc(OCCCF)cc1 | 7.32 | –
60 | COc1ccc(CCN=C2SCC(=O)N2C)cc1OC | 9.99 | –
61 | COc1ccc(CCNC(=O)c2cn(C)c3ccc(S(=O)(=O)N(C)C4CCCCC4)cc3c2=O)cc1OC | -15.7 | –
62 | c1ccc2cc(C3=NCCN3)ccc2c1 | -24 | –
63 | CC(NC(=O)CC1SC(N)=NC1=O)c1ccccc1 (centres undefined) | 22.5 | –
64 | Cc1ccccc1S(=O)(=O)NC(=O)C1(C)CCN1C(=O)C1(c2ccc(Cl)cc2)CC1 (centres undefined) | -13.5 | –
65 | c1ccc(-c2cc(-c3ccccc3)[nH]n2)cc1 | -8.4 | –
66 | CCN([C@H](CO)C(C)C)S(=O)(=O)c1ccccc1Br | -1.36 | –

Row | Structure (SMILES) | activity change, negative = growth inhibition [%] | Potency
67 | C=CCN(c1ccc(C(=O)Nc2cc(C)cc(C)c2)cc1)S(C)(=O)=O | -24.1 | –
68 | CCOC(=O)CN1CC23C=CC(O2)C(C(=O)Nc2ccc(F)cc2)C3C1=O (centres undefined) | 3.97 | –
69 | O=C1/C(=C/c2cccs2)SC(=S)N1C1CCS(=O)(=O)C1 (centres undefined) | – | 18.4 µM (active)
70 | O=CNc1cc(-c2ccc(C(=O)N3CCOCC3)cc2)cn2c(-c3ccc(F)cc3)cnc12 | – | 18.4 µM (active)
71 | O=C(CCNC(=O)c1ccccc1Cl)NCc1ccco1 | 11.9 | –
72 | O=C(/C=N/O)Nc1ccccc1 | -4.33 | –
73 | CC1=NCCN1S(=O)(=O)c1ccc(Br)c(C)c1 | -20.7 | –
74 | COC(=O)c1[nH]c2ccc(Br)cc2c1NC(=O)Oc1ccccc1 | 1.63 | –
75 | CCOCCCN1C(=O)CN(C2CCCCC2)C(=O)C1c1ccc(OCC)c(OC)c1 (centres undefined) | -15.8 | –
76 | COc1ccc(S(=O)(=O)N2CCOCC2)cc1NC(=O)COc1ccccc1 | -24.6 | –
77 | Cc1ccc(NC(=O)c2ccn(C(=O)Nc3ccccc3)n2)c(C)c1 | -5.12 | –
78 | CCC(C)(C)n1nnnc1C(c1ccccc1OC)N1CCSCC1 (centres undefined) | -21 | –
79 | O=C(O[C@@H]1[C@H](Cc2ccccc2)NS(=O)(=O)[C@H]2C[C@@H]3C=C[C@]12O3)c1ccccc1Br | – | 16.4 µM (active)
80 | O=C1CC2(CCCC2)C(=O)N1CN1CCN(S(=O)(=O)c2ccc(F)cc2F)CC1 | -2.62 | –
81 | CCOC(=O)N1CCN(CCC(=O)Nc2cc(OC)ccc2OC)CC1 | -3.04 | –
82 | CN(CCC#N)c1ccc(C=O)cc1 | -5.8 | –
83 | NS(=O)(=O)c1cccc(NC(=O)CN2CCCc3ccccc32)c1 | -2.52 | –
84 | Cc1nc2ccc(S(=O)(=O)NC(C(=O)N3CCCCCC3)C(C)C)cc2s1 (centres undefined) | -16.1 | –
85 | CCCOc1ccc(C(=O)CCC(=O)OC(C)C(=O)Nc2ccc(NC(C)=O)cc2)cc1 (centres undefined) | -9.79 | –
86 | CCc1ccc(C(CNc2nc(C(F)(F)F)nc3ccccc23)N(C)C)cc1 (centres undefined) | – | 18.4 µM (active)
87 | O=C(NNc1c2ccccc2nc2ccccc12)c1cc2ccccc2cc1O | – | 18.4 µM (active)
88 | CC(=O)c1cccc(OCC(=O)OCC(=O)Nc2cc(S(=O)(=O)N3CCCCC3)ccc2C)c1 | 5.94 | –

Row | Structure (SMILES) | activity change, negative = growth inhibition [%] | Potency
89 | COc1ccc(N2CCN(C(=O)Cn3cnc4sc(C)c(S(=O)(=O)N5CCOCC5)c4c3=O)CC2)cc1 | – | 18.4 µM (active)
90 | CCC(CO)Oc1cc(NC(=O)c2ccc(Cl)cc2)c2ncn(C(C)C)c2c1 (centres undefined) | -23.1 | –
91 | COc1cccc2c1OCC(C(=O)NCc1ccc(Cl)cc1Cl)=C2 | 2.01 | –
92 | CC1(C)CC2CC(C)(CN2c2ncnc3ccc(Br)cc23)C1 (centres undefined) | – | 3.26 µM (active)
93 | Cc1ccc(OCC(=O)Nc2ccc(OCc3cc(=O)n4c(C)csc4n3)cc2)cc1C | -20.7 | –
94 | O=C(N/C(=C\c1ccc([N+](=O)[O-])cc1)C(=O)N1CCCCC1)c1ccco1 | -17.8 | –
95 | Cc1cc(C)n2c(Nc3c(C)cccc3C)c(CCc3ccccc3)nc2n1 | – | 16.4 µM (active)
96 | CCc1ccc(OCC(=O)OCC(=O)c2c(N)n(C)c(=O)n(C)c2=O)cc1 | 5.34 | –
97 | COc1ccc(NC(=O)CSc2nnc(Cc3ccccc3)c(=O)n2N)cc1 | -10.7 | –
98 | O=c1cc(CO)oc(CN2CCC(Cc3ccccc3)CC2)c1O | -7.09 | –
99 | COc1ccc(C2CC(=O)Nc3sc(=N)c4c(N)c(C#N)c(N)nc4c32)cc1OC (centres undefined) | -15.6 | –
100 | CCOC(=O)c1c(NC(=O)NC(C)(C)C)sc2c1CCN(C)C2 | -0.308 | –
101 | Cc1cc(OCc2cc(C(=O)NCc3cc(C(C)C)no3)no2)cc(C)c1Cl | -12.7 | –
102 | O=C(COC(=O)c1ccc2c(c1)OCCO2)NCc1ccccc1 | -27 | –
103 | CCc1nnc(NC(=O)c2cccc(S(=O)(=O)N(C)c3ccc(OC)cc3)c2)s1 | -20 | –
104 | CC(=O)c1c(C)n([O-])c2ccccc2[n+]1=O | 2.08 | –
105 | O=C1C(=O)N(CCCO)C(c2ccccc2)/C1=C(\O)c1ccc(Br)cc1 (centres undefined) | -1.82 | –
106 | O=C(NNC(=O)c1ccc(Cl)cc1Cl)c1cccs1 | -6.88 | –
107 | CCCCOc1ccc(NC(=O)c2cc3c(n(-c4ccc(Cl)cc4)c2=O)CCCC3=O)cc1 | 16.6 | –
108 | CCc1nc2c(OCCC3CCCCC3)cccn2c1N(C)C(=O)c1ccco1 | – | 16.4 µM (active)
109 | CC(C)C(NS(=O)(=O)c1cccs1)C(=O)Nc1nc(C(C)(C)C)cs1 (centres undefined) | – | 23.1 µM (active)
